Bioassay records deposited in PubChem BioAssay by several laboratories.
FXN GAA850 act: frataxin GAA850 promoter activation. HEK293 lucGAA850 FXN promoter luciferase reporter, 24 h; percent of 10 µM SAHA response. activation, % at 6 µM. actives 0.56% (n = 360,000). AID 540364;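 active = activation above the average of all compounds screened plus 3 SD, cutoff fixed separately per campaign, cut at about 7.5% in these data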;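 also: 0% = DMSO wells and 100% = 10 µM SAHA wells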
HSP90 refold inh: inhibitors of HSP90 luciferase refolding in rabbit reticulocyte lysate | inhibition, % at 5.6 µM | actives 0.91% (n = 290,000) | luciferase refolding luminescence, 3 h;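 active = inhibition above the screen-wide mean plus 3 SD, computed separately per campaign, cut at about 16% in these data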;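 also: 0% = DMSO wells and 100% = 60 µM geldanamycin wells; inhibitors lower the luminescence because luciferase stays unfolded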
AHR activator: human AHR activation | actives 2.5% (n = 320,000) | AHR-responsive luciferase reporter cells, luminescence | P35869 | activation, % at 5 µM; in the data active = activation above about 47%;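 also: 0% = vehicle wells and 100% = reference agonist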
HSF1 activator: increases HSF-1 driven luciferase reporter signal; NIH3T3-HGL HSF-1 luciferase reporter, MG132, 8 h; 100% = twice DMSO control signal; activation, % at 9 µM; actives 1.7% (n = 300,000);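 active = mean replicate activation of at least 50% with a set share of replicates each reaching 50%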;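 also: 0% = median of the neutral control wells and 100% = twice that signal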
NR0B1 inh: NR0B1 (DAX1) inhibition; P51843; AID 504766; actives 0.99% (n = 340,000); HEK293 Gal4-DAX1 luciferase reporter, luminescence; inhibition, % at 6.75 µM;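 active = inhibition above the mean over all tested compounds plus 3 SD, cut at about 4.2% in these data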;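 also: 0% = DAX1-transfected cells with DMSO and 100% = empty-vector control cells with DMSO; inhibition shows as a rise in luminescence from relieved DAX1 repression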
HSF1 inh: HSF1 inhibition; NIH3T3-HGL HSE-luciferase, MG132-induced, luminescence 8 h; stronger effect = lower value; activity change, negative = inhibition, % at 7.5 µM (by protocol); actives 0.77% (n = 300,000);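 active = more than half of replicate wells show activity change below -50%, luminescence cut by over half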;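 also: luciferase reports HSF-1 transcriptional activity via heat shock element; 0% = median of DMSO wells and -100% = zero luminescence signal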
AHR act cf: human AHR activation, confirmation. shares compounds with AHR activator. human cells, AHR-responsive luciferase reporter, luminescence. activation, % at 9 µM. actives 87% (n = 2,300); in the data active = activation above about 49%;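 also: HepG2 hepatoma cells carrying a DRE-driven firefly luciferase reporter; 0% = vehicle wells and 100% = reference agonist wells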
PXR counter: activates human PXR in AHR activator counter-screen | shares compounds with AHR activator | cell-based PXR reporter, luciferase luminescence | activation, % at 11.6 µM | actives 88% (n = 2,300) | AID 434939; in the data active = activation above about 11%;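 also: human hepatoma DPX-2 cells expressing full-length human PXR; 0% = DMSO and 100% = reference agonist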
Target sequence (O75469 whole entry, looked up): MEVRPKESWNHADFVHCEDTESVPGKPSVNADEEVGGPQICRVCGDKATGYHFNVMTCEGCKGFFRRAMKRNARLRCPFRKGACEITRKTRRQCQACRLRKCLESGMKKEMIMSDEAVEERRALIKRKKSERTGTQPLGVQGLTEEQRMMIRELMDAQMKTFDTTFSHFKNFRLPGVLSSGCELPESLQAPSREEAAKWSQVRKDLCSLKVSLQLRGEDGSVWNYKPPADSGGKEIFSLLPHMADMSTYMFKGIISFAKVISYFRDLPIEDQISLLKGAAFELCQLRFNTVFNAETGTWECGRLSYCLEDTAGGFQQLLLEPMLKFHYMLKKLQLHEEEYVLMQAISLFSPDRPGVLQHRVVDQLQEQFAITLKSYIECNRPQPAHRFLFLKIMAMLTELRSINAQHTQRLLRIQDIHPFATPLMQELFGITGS
* hit, by the source's call; . = no result shown. Only some compounds are listed: those with a hit (about 5.9% of all), similar ones and a draw of the others.

SMILES	FXN GAA850 act	HSP90 refold inh	AHR activator	HSF1 activator	NR0B1 inh	HSF1 inh	AHR act cf	PXR counter
Cc1cc(N/N=C\c2ccccc2)nc(-c2ccccc2O)n1	3	-1	82*	5	-2	14	108*	15*
N#C/C(=C\c1ccc[nH]1)C(=O)Nc1ccccc1Cl	5	-6	96*	28	2	7	100*	29*
O=Cc1ccc(OCc2ccc3c(c2)OCO3)cc1	-4	6	2	47	2	30	.	.
CCOc1ccc(Cc2nnc(SCC(=O)Nc3ccc(C(C)=O)cc3)[nH]c2=O)cc1	2	.	2	-13	0	3	.	.
CCNc1nc(C)nc2c1oc1ccccc12	0	-5	14	-10	-1	-11	.	.
Fc1ccc(-n2nnc(-c3cccnc3Cl)n2)cc1	1	10	79*	29	4.4*	27	69*	19*
COc1ccccc1-c1noc(-c2ccco2)n1	5	0	90*	33	1	15	120*	17*
O=C(/C=C/Nc1ccc(F)cc1F)c1ccc(Br)cc1	4	.	90*	36	.	22	90*	12*
Oc1c(C=NCc2ccc(F)cc2)[nH]c2ccc(Br)c(Cl)c12	.	2	81*	7	.	5	86*	31*
Cc1ccccc1-c1nsc(SCC(=O)NCc2ccc3c(c2)OCO3)n1	1	-2	86*	11	2	2	44	30*
CCN(CC)c1ccc(/C=N/NC(=S)NCc2ccccc2)c(O)c1	0	1	40	-34	-1	-16	.	.
CCCN(Cc1nnc(-c2cccs2)o1)C(=O)CN1C(=O)NC2(CCCCC2)C1=O	1	.	.	.	0	.	.	.
Cc1nc(NCCCn2ccnc2)c2oc3ccccc3c2n1	-1	0	79*	32	-1	3	110*	23*
O=C(O)c1ccc2ncsc2c1	0	6	-2	-10	0	-8	.	.
CC(C)C#Cc1cnc2c(c1)C(=O)N([C@@H](C)CO)C[C@@H](C)[C@H](CN(C)Cc1cccc(F)c1)O2	2	.	.	.	0	.	.	.
Brc1ccccc1OCCCN1CCCCCC1	1	-1	0	-5	1	-2	.	.
Cc1ccc(-n2cnc(=O)c3cccnc32)cc1	2	0	-1	3	-1	-1	.	.
c1csc(C2Nc3ccccc3-c3nc4ccccc4n32)c1 (stereo not given)	2	4	133*	15	-1	8	23	112*
COC(=O)N/N=C1/C/C(=N\NC(=O)OC)c2ccccc21	0	-1	115*	23	1	9	113*	9
Cc1onc(-c2ccccc2Cl)c1-c1nc(-c2ccccn2)no1	-2	1	92*	0	-2	-3	70*	176*
CCCc1cc(=O)n2[nH]c(-c3cccc(Br)c3)cc2n1	4	2	160*	46	5.6*	27	166*	35*
O=[N+]([O-])c1cc(-c2nc(-c3ccncc3)no2)cc([N+](=O)[O-])c1	-1	3	90*	-8	1	2	72*	.
c1cc(-c2cc3cc4c(cc3cn2)OCO4)cs1	4	.	118*	.	1	.	114*	25*
CN1OC[C@@H]2C(=O)N3CCc4c([nH]c5ccccc45)[C@@H]3C[C@@H]21	2	.	.	.	-1	.	.	.
O=C(c1ccc(S(=O)(=O)Nc2ccccc2F)cc1)N1CCCC1	-1	.	.	.	0	.	.	.
SMILES	FXN GAA850 act	HSP90 refold inh	AHR activator	HSF1 activator	NR0B1 inh	HSF1 inh	AHR act cf	PXR counter
CS(=O)c1ccc(-n2c(=O)n(Cc3ccccc3)c(=O)c3[nH]cnc32)cc1 (stereo not given)	5	-1	4	-8	0	-9	.	.
O=C(Oc1ccc([N+](=O)[O-])cc1)C1CC(=O)N(c2ccc3c(c2)OCCO3)C1 (stereo not given)	-1	.	0	.	-1	.	.	.
CC(C)C(C)N(Cc1cccc(C(=O)O)c1)C(=O)c1ccc2ccccc2n1 (stereo not given)	2	.	-1	7	.	-3	.	.
O=C(NCCc1ccncc1)Nc1cccc(Cl)c1	0	4	90*	-5	-1	1	56*	17*
CC1=C(C(=O)Nc2ccccc2)C(c2ccccc2[N+](=O)[O-])NC(=O)N1 (stereo not given)	1	1	27	13	0	5	.	.
CCCCCCn1c(=O)n2n(c1=O)[C@@H]1CN(S(=O)(=O)c3ccc(C)cc3)C[C@]1(O)[C@@H](OC(=O)NCc1ccco1)C2	-1	.	.	.	1	.	.	.
COC(=O)c1ccc(COc2cccn3c(N(C)C(=O)CCC4CCCC4)c(C)nc23)cc1	-1	.	.	.	.	.	.	.
COc1cccc(-n2c(SCC(=O)NCCC3=CCCCC3)nc3n[nH]c(C)c3c2=N)c1	.	2	82*	12	.	2	91*	161*
CCOC(=O)c1sc(=S)n(Cc2ccccc2)c1C	0	5	0	-7	-2	7	.	.
Cc1cc(C)cc(N(CC(=O)Nc2cc(C)ccc2C)S(=O)(=O)c2c(C)[nH]c(=O)[nH]c2=O)c1	0	0	0	-9	0	-7	.	.
Cc1nc(N2N=C3/C(=C/c4ccc(F)cc4)CCCC3C2c2ccc(F)cc2)sc1C(=O)N(C)C (stereo not given)	-3	-1	92*	17	0	7	93*	115*
O=C(O)c1ccc(CSc2nc3ccc(NC(=O)c4ccccc4C(=O)O)cc3s2)cc1	0	-1	3	-11	-1	-5	.	.
CCCCCC(=O)Nc1nc(C)c(-c2csc(Nc3cc(Cl)ccc3C)n2)s1	1	0	109*	-4	1	1	75*	27*
CCn1c2ccccc2c2cc(NC(=O)CSc3nnc(C4CC4)n3Cc3ccco3)ccc21	-2	3	112*	20	0	16	56*	171*
COCCCNC(=O)CSc1c2c(nc3ccc(Cl)cc13)CCCC2	2	8	3	40	0	37	.	.
COc1ccccc1CNC(=O)CSc1ccc(C(=O)Nc2ccccc2OC)cc1[N+](=O)[O-]	-2	4	90*	11	-1	5	85*	105*
CC(=O)Nc1cccc(-c2cnc(NC(C)=O)cn2)c1	0	.	.	.	.	.	.	.
COc1ccc(NS(=O)(=O)c2ccc3c(c2)NC(=O)CCS3)cc1Cl	-3	2	1	-13	0	-4	.	.
O=C(C[C@@H]1C[C@H]2c3cc(NC(=O)C4CCC4)ccc3O[C@H]2[C@@H](CO)O1)NCc1ccc(-c2ccccc2)cc1	-3	.	.	.	0	.	.	.
O=C(NC1CCCC1)c1cc2c(ccc3ccccc32)o1	4	8	112*	22	1	20	66*	.
CCC(C)c1ccc(NC(=O)c2cccnc2)cc1 (stereo not given)	7	-2	38	42	1	16	.	.
